Data taken from PubChem BioAssay (EPA / NIEHS).
Inconclusive results are not listed. The source made the active and inactive calls. Rule for the calls: active = hit-call score of the fitted dose curve at least 0.9, where 1 is the maximum; inactive = score below 0.9.

Read-out: Cytochrome P450 2C9 (Homo sapiens) (UniProt P11712)
Test: CLD_CYP2C9_48hr: CellzDirect (CLD) Gene Expression Assay for xenobiotic metabolism (CYP2C9) at 48 hours (AID 2283701)
Description: CLD_48hr is a cell-based, multiplexed-readout assay that uses hepatocyte, a human liver primary cell, with measurements taken at 48 hours after chemical dosing in a 96-well plate.CLD_CYP2C9_48hr is one of 16 assay component(s) measured or calculated from the CLD_48hr assay. It is designed to make measurements of mRNA induction, a form of inducible reporter, as detected with chemiluminescence signals by Quantitative Nuclease Protection Assay (qNPA) technology.Data from the assay component CLD_CYP2C9_48hr was analyzed at the endpoint, CLD_CYP2C9_48hr, in the positive analysis fitting direction relative to DMSO as the negative control and baseline of activity. Using a type of inducible reporter, gain-of-signal activity can be used to understand changes in the reporter gene as they relate to the gene CYP2C9. Furthermore, this assay endpoint can be referred to as a primary readout. To generalize the intended target to other relatable targets, this assay endpoint is annotated to the cyp intended target family, where subfamily is xenobiotic metabolism.
Human hepatocyte cultures were treated daily for two consecutive days with fresh dosing solutions containing appropriate concentrations of the 320 ToxCast chemicals (chemical identities were blinded to CellzDirect and other ToxCast collaborators), vehicle control (0.2% DMSO), and positive control inducers as summarized in Table 1. Due to the large number of treatment groups and chemicals examined, the ToxCast chemicals were divided into two groups (spanning two independent cultures of hepatocytes from separate donor preparations (Hu778: ToxCast plates 1 and 2; Hu776: ToxCast plates 3 and 4). Each preparation of human hepatocyte cultures was treated with respective vehicle control, medium only control, set of six positive controls/reference chemicals for the five hepatic receptor pathways, and a subset of eight of the ToxCast chemicals (indoxacarb, pyrithiobac-sodium, norflurazon, cyhalofop-butyl, methomyl, thiram, acetochlor, and propiconazole). These replicate data, coupled with internal replicates designed within the blinded ToxCast chemical library, provided additional data to evaluate interindividual differences between hepatocyte preparations and their potential impact on chemical profiles.Cell morphology and integrity were evaluated using phase-contrast microscopy as an indicator of hepatocyte cell health (Tyson & Green, 1987). Cultures for each treatment group (i.e., media, vehicle [0.2% DMSO], positive control inducers [multiple concentrations], and the ToxCast chemicals [multiple concentrations]) were observed and cell morphology was assessed relative to vehicle control cultures at each harvest time point (0, 6, 24, or 48 h). […] Images were evaluated at the conclusion of the study to assess changes in cell integrity and account for the effects of chemical exposure on uncharacteristic changes in concentration-dependent gene expression profiles. The results from these determinations of apparent cytotoxicity were annotated (yes/no) alongside the corresponding qNPA data for reference.At the conclusion of each treatment period, hepatocyte cultures (96-well) were washed with 1 volume of HBSS, lysed by addition of 25 ul ArrayPlate lysis buffer (HTG, Tucson, AZ), and 70 ul/well of Denaturation Oil, denatured by incubation at 95C for 10 min, and frozen at approximately -70C until analysis by nuclease protection assay (qNPA) (Roberts et al., 2007). For qNPA analysis, cell lysates were thawed at 50C for approximately 30 min, qNPA probes were added, and samples were incubated at 95C for 10 min to begin the detection process by denaturing the target RNA, dissociating the duplexes and secondary structure hybridization. At the conclusion of the hybridization period, S1 nuclease reagent was added to each sample to digest all nonprotected nucleotides at 50C for 60-90 min. […]

Row | Compound | outcome
1 | CC(C)(C)C(O)C(Oc1ccc(Cl)cc1)n1cncn1 (stereo unspecified) | inactive
2 | COP(=O)(OC)OC=C(Cl)Cl | inactive
3 | Clc1ccccc1-c1nnc(-c2ccccc2Cl)nn1 | inactive
4 | CNC(=O)Oc1ccccc1OC(C)C | inactive
5 | COC(=O)c1ccccc1CS(=O)(=O)NC(=O)Nc1nc(OC)cc(OC)n1 | inactive
6 | COc1cc(OC)nc(NC(=O)NS(=O)(=O)c2cc(NC=O)ccc2C(=O)N(C)C)n1 | inactive
7 | CC(C)OC(=O)Nc1cccc(Cl)c1 | inactive
8 | CCc1ccc(C(=O)NN(C(=O)c2cc(C)cc(C)c2)C(C)(C)C)cc1 | inactive
9 | O=C(O)CCCOc1ccc(Cl)cc1Cl | inactive
10 | C#CCN1C(=O)COc2cc(F)c(N3C(=O)C4=C(CCCC4)C3=O)cc21 | inactive
11 | Cc1cc(C)nc(NC(=O)NS(=O)(=O)c2ccccc2C(=O)OC2COC2)n1 | inactive
12 | CN1CSC(=S)N(C)C1 | inactive
13 | ClC1C(Cl)C(Cl)C(Cl)C(Cl)C1Cl (stereo unspecified) | inactive
14 | CC1(C)C(C=C(Cl)Cl)C1C(=O)OC(C#N)c1ccc(F)c(Oc2ccccc2)c1 (stereo unspecified) | inactive
15 | CCCN(CCC)c1c([N+](=O)[O-])cc(C(F)(F)F)cc1[N+](=O)[O-] | inactive
16 | O=[N+]([O-])c1c(Cl)c(Cl)c(Cl)c(Cl)c1Cl | inactive
17 | COP(=S)(OC)Oc1ccc([N+](=O)[O-])cc1 | inactive
18 | COC(=O)c1ccccc1S(=O)(=O)NC(=O)N(C)c1nc(C)nc(OC)n1 | inactive
19 | N#CN | inactive
20 | C[C@H]1[C@H](c2ccc(Cl)cc2)SC(=O)N1C(=O)NC1CCCCC1 | inactive
21 | CCC(C)(NC(=O)c1cc(Cl)c(C)c(Cl)c1)C(=O)CCl (stereo unspecified) | inactive
22 | CC(C)(C)C(O)/C(=C\c1ccc(Cl)cc1Cl)n1cncn1 (stereo unspecified) | inactive
23 | CCOC1Oc2ccc(OS(C)(=O)=O)cc2C1(C)C (stereo unspecified) | inactive
24 | CCOc1nc(NC)nc(NC(=O)NS(=O)(=O)c2ccccc2C(=O)OC)n1 | inactive
25 | CCC(C)(C)C(=O)OC1=C(c2ccc(Cl)cc2Cl)C(=O)OC12CCCCC2 | inactive
26 | Cc1[nH]c(=O)n(C(C)(C)C)c(=O)c1Cl | inactive
